The text below walks through data of PubChem BioAssay (NCATS).

Inconclusive results are not listed. Active and inactive are the calls of the source. Calls come from the whole dose curve; as a rule, active = well fitted inhibition curve with a large enough effect; inconclusive = small, poorly fitted or top-dose-only effect; inactive = flat fitted curve, though single readings scatter.

In this assay the test system is CRL-7250. Put plainly: qHTS assay to identify novel small-molecules to repurpose for Merkel cell carcinoma treatment (AID 1296009). Note: nearly all actives have a fitted effect of over 60% in size. Particulars: MCC and control cell lines, CellTiter-Glo viability, 72 h; series mostly up to 92 µM; activity change, negative = cytotoxicity: at the top concentration. The method, boiled down:
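Cells were incubated with compound for 72 hr at 37 degree celsius before CellTiter-Glo addition. Luminescence was normalized with no-cell wells as full cytotoxicity and DMSO as baseline.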
Regarding `C=C[C@H]1C(O[C@@H]2O[C@H](CO)[C@@H](O)[C@H](O)[C@H]2O)OC=C2C(=O)N3CCc4c([nH]c5ccccc45)[C@H]3C[C@H]21` (stereo not given in full), the “outcome” value was “inactive [at 17.4 µM]”. For `COc1ccc(C2(O)c3c(ccc4c3OC(C)(CCC=C(C)C)C=C4)NC(=O)C2OC)cc1` (stereo not given), the “outcome” value is “inactive [at 17.4 µM]”. Take `C[C@H]1/C=C/C=C/C=C/C=C/C=C/[C@@H](O)[C@H](C(=O)O)[C@H](O)C[C@H](O)CCC[C@H](O)C[C@H](O)C[C@H](O)[C@@H](C)C(=O)O[C@@H]1C`: the “outcome” value is “inactive [at 17.4 µM]”.

For `O=C(/C=C/c1ccccc1)OC[C@H]1O[C@@H](OC(=O)c2cc(O)c(O)c(O)c2)[C@H](O)[C@@H](O)[C@@H]1O`, the “outcome” value was “inactive [at 17.4 µM]”. Consider `CC1=CC(=O)CC(C)(C)C1(O)CCC(C)O` (stereo not given), for which the compound was classed as inactive. For `CC(C)(C)NCC(O)COc1cccc2c1CCCC2=O` (stereo not given), the call was inactive. Under `Cc1nnc(-c2ccc3occ(-c4ccc(S(C)=O)cc4)c3c2)o1` (stereo not given) stands “inactive”. With `C/C(=C\CCC(C)CCO)C(=O)O[C@@H]1[C@@H](O)[C@H](OC2OC=C(C(=O)O)C3CCC(C)(O)C23)O[C@H](CO)[C@H]1O` (stereo not given in full), the “outcome” value was “inactive [at 17.4 µM]”. Turning to `CC(=O)O[C@@H]1[C@H](O[C@@H]2O[C@@H](CO)[C@H](O)[C@H]2O)[C@@H](O[C@@H]2O[C@@H](C)[C@H](O[C@@H]3OC[C@@H](O)[C@H](O)[C@H]3O)[C@@H](O)[C@H]2O)[C@H](OC(=O)[C@]23CCC(C)(C)C[C@H]2C2=CCC4[C@@]5(C)CC[C@H](O[C@@H]6O[C@H](C(=O)O)[C@@H](O)[C@H](O)[C@H]6O[C@@H]6O[C@H](CO)[C@H](O)[C@H](O)[C@H]6O)[C@@](C)(C=O)C5CC[C@@]4(C)[C@]2(C)CC3)O[C@@H]1C` (stereo not given in full), the outcome is “inactive [at 9.27 µM]”.

With `CO[C@H]1O[C@@H]2O[C@@]3(C)CCC4[C@H](C)CCC([C@H]1C)[C@]42OO3` (stereo not given in full), the compound was classed as inactive. As to `C=C1CCC2C(C)(C(=O)O)CCCC2(C)C1CCC1=CCOC1=O` (stereo not given), the compound was called inactive.

Take `O=c1[nH]ccc2nc(-c3ccc(CN4CCC(c5nc(-c6ccccn6)n[nH]5)CC4)cc3)c(-c3ccccc3)cc12`: the call was inactive. With `N[C@@H](CCNCc1ccc(Cl)cc1)C(=O)N1CCCCC1`, the outcome was inactive.

On to `CC(=O)C1CCC(=O)N1Cc1ccccc1` (stereo not given), for which the compound was classed as inactive.

With `O=S(=O)(NC1CCC(c2cc(F)ccc2F)(S(=O)(=O)c2ccc(Cl)cc2)CC1)C(F)(F)F` (stereo not given), the call was inactive. As to `C/C=C(\C)C(=O)O[C@H]1[C@@H](O[C@]2(COC(=O)CC(C)C)O[C@H](COC(=O)C(C)C)[C@@H](OC(C)=O)[C@@H]2O)O[C@H](COC(C)=O)[C@@H](O)[C@@H]1O`, the “outcome” value is “inactive [at 17.4 µM]”. For the compound `CC(=O)OCC(Cc1ccccc1)NC(=O)C(Cc1ccccc1)NC(=O)c1ccccc1` (stereo not given), the “outcome” value is “inactive [at 17.4 µM]”. As for `CC(O)(CC(=O)O)CC(=O)OCc1ccc(O[C@@H]2O[C@H](CO)[C@@H](O)[C@H](O)[C@H]2O)cc1` (stereo not given in full), the “outcome” value was “inactive [at 17.4 µM]”.

For `CC1(C)CC[C@]2(C(=O)O)CC[C@]3(C)C(=CCC4[C@@]5(C)C[C@@H](O)[C@H](O)[C@@](C)(CO)C5[C@H](O)C[C@]43C)[C@@H]2C1` (stereo not given in full), the “outcome” value is “inactive [at 17.4 µM]”. Consider `CN1CCc2cc3c(cc2C(=O)Cc2cc4c(cc2C1)OCO4)OCO3`, for which the compound was called inactive.

Consider `COc1cc(C(O)C(CO)Oc2ccc(CCCO[C@@H]3O[C@@H](C)[C@H](O)[C@@H](O)[C@H]3O)cc2OC)ccc1O` (stereo not given in full), for which the “outcome” value was “inactive [at 17.4 µM]”. As to `COc1ccc(O[C@@H]2O[C@H](CO)[C@@H](O)[C@H](O)[C@H]2O)cc1OC`, the result was inactive. Regarding `CCCCc1c(-c2ccc(OC)cc2)[nH]c2nccnc12`, the compound was classed as inactive.

`C/C=C(\C)C(=O)OCC1OC(OC2OC(CO)C(O)C(O)C2O)C(O)C(O)C1O` (stereo not given): the “outcome” value is “inactive [at 17.4 µM]”. Consider `O=C1C(Cl)=C(N2CCOCC2)C(=O)N1c1ccc(Cl)c(Cl)c1`, for which the “outcome” value is “inactive [at 17.4 µM]”. Regarding `CCN[C@@H]1C[C@H](N)[C@@H](O[C@H]2OC(CN)=CC[C@H]2N)[C@H](O)[C@H]1O[C@H]1OC[C@](C)(O)[C@H](NC)[C@H]1O`, the “outcome” value is “inactive [at 17.4 µM]”. Take `CCOC(=O)CCNc1cc(N2CCc3ccccc3CC2)nc(-c2cccnc2)n1`: the outcome was inactive.

For `C=C1CCC2(OC1)OC1CC3C4CC=C5CC(O)CC(O[C@@H]6OC[C@@H](O)[C@H](O)[C@H]6O)C5(C)C4CCC3(C)C1(O)C2C` (stereo not given in full), the “outcome” value was “inactive [at 17.4 µM]”. `Cc1occc(=O)c1O[C@@H]1O[C@H](CO[C@@H]2OC[C@](O)(CO)[C@H]2O)[C@@H](O)[C@H](O)[C@H]1O`: the “outcome” value is “inactive [at 17.4 µM]”. Under `CC(=O)c1c(O)cc2cccc3c2c1CC(C)(O)O3` (stereo not given) stands “inactive”; under `CC(=O)NC(CCC(=O)O)C(=O)NCCc1ccc(O)cc1` (stereo not given), “inactive”.

For the compound `COC1=Cc2c(nc3n(c2=O)C(C)C(=O)NC3(O)C(C)C)OC=C1` (stereo not given), the outcome was inactive. On to `C/C(=C\CCC1(C)C2CCC(C2)C1(C)O)C(=O)O` (stereo not given), for which the compound was classed as inactive. As to `CCC(O)C(C)C1CCC(C(C)C(=O)O)O1` (stereo not given), the compound was called inactive.

Take `CO[C@@]12CC3[C@@H]([C@@H](O)[C@@H](OC(C)=O)C4[C@](C)(COC(C)=O)CCC[C@]34C)[C@@H](C)C1=CC(=O)O2` (stereo not given in full): the “outcome” value was “inactive [at 17.4 µM]”.

For the compound `COc1ccc(C2COc3cc(O)ccc3C2)c(O)c1OC` (stereo not given), the compound was called inactive. Consider `C[C@@H]1O[C@@H](O[C@H]2[C@H](O)[C@@H](C(=O)O)O[C@@H](O[C@H]3CC[C@@]4(C)C(CC[C@]5(C)C4CC=C4C6CC(C)(C)CC[C@]6(C(=O)O)CC[C@]45C)C3(C)C)[C@@H]2O[C@@H]2O[C@H](CO)[C@@H](O)[C@H](O)[C@H]2O)[C@H](O)[C@H](O)[C@H]1O` (stereo not given in full), for which the outcome was “inactive [at 9.27 µM]”. `C=C(C)[C@@H]1CC[C@](C)(O)[C@@H](OC(=O)c2ccccc2)C1`: the outcome was inactive. On to `C=C1CC/C=C(/CO)C(=O)C[C@@H]2[C@@H]1CC2(C)C`, for which the compound was called inactive. Consider `O=C(O)c1cc(C(F)(F)F)ccc1N1CC[C@H](OCc2ccccn2)C1`, for which the compound was called inactive.
